Hits are enriched below; roughly 4.6% of the tested compounds scored in any of these assays.
tim10-1 inh – inhibits growth of tim10-1 mutant yeast | AID 463190 | inhibition, % at 20 µM | hit rate 2.2% among 330,000 | S. cerevisiae tim10-1 ts strain growth, BacTiter-Glo, 24 h;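 active = inhibition of at least 40%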;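 note: mutant grown at 25 °C; 0% = DMSO wells with yeast and 100% = wells holding no yeast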
NALP3 yeast inh – inhibitors of NALP3 inflammasome in yeast. Yeast reconstituted NLRP3/ASC/caspase-1, beta-gal luminescence, 24 h. inhibition, % at 10 µM. hit rate 0.39% among 330,000;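 active = inhibition of 50% or more; inactive = inhibition below 50%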;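 note: plate controls were induced DMSO wells for no effect and uninduced yeast grown without galactose for full effect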
tim23-1 inh – inhibits growth of tim23-1 mutant yeast; S. cerevisiae tim23-1 growth, BacTiter-Glo luminescence, 24 h; inhibition, % at 20 µM; hit rate 1.3% among 330,000; AID 463212;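 active = growth inhibition of the mutant yeast at or above 50%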;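 note: temperature-sensitive mutant grown at 25 °C; plate controls were DMSO-treated mutant yeast for no effect and medium wells lacking yeast for full effect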
TIM10 inh – TIM10 yeast growth inhibition | hit rate 1.4% among 330,000 | inhibition, % at 10 µM | S. cerevisiae TIM10 strain growth, BacTiter-Glo luminescence, 24 h | AID 463195;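 active = inhibition of 40% or more at the single tested concentration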;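 note: wild-type TIM10 isogenic control strain grown at permissive 25 °C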
SKKanGAS inh – blocks kanamycin growth of S. pyogenes SKKanGAS strain. inhibition, % at 7.5 µM. AID 1662. hit rate 1.3% among 300,000. BacTiter-Glo, 6 h;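 active = mean replicate score, as percent of positive control median, at least 50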;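 note: strain carries kanamycin resistance gene driven by streptokinase promoter and grows in 40 µg/ml kanamycin; loss of luminescence reflects streptokinase promoter inhibition or plain growth inhibition; 0% = median of DMSO wells and 100% = positive control at its reference dose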
tim10-1 confirm – tim10-1 yeast growth inhibition, confirmed | hit rate 56% among 7,400 | inhibition, % at 20 µM | S. cerevisiae tim10-1 ts strain growth, BacTiter-Glo, 24 h | shares compounds with tim10-1 inh | AID 463213;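 active = inhibition of yeast growth at or above a set limit in either of two repeat tests at 20 µM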;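 note: tim10-1 mutant grown at permissive 25 °C to find synthetic lethal compounds; 0% = DMSO yeast wells and 100% = medium wells without yeast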
tim10 confirm – TIM10 yeast growth inhibition, confirmed; shares compounds with TIM10 inh; S. cerevisiae tim10 strain growth, BacTiter-Glo luminescence, 24 h; inhibition, % at 10 µM; hit rate 63% among 4,600; AID 463215;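 active = inhibition of yeast growth at or above a set limit in either of two replicates at 10 µM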;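 note: this counterscreen used the strain with wild-type TIM10; 0% = yeast with DMSO and 100% = medium wells lacking yeast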
tim23-1 conf – tim23-1 yeast growth inhibition, confirmed; hit rate 83% among 4,400; inhibition, % at 20 µM; shares compounds with tim23-1 inh; AID 463218; S. cerevisiae tim23-1 growth, BacTiter-Glo luminescence, 24 h;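 active = inhibition above about 39% in either of two replicate wells at 20 µM, limit read from the data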;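 note: temperature-sensitive tim23-1 mutant grown at 25 °C; 0% = DMSO wells with yeast and 100% = medium wells without yeast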
Active calls of the source: *.

How did O=C(COC(=O)c1ccc(F)cc1F)Nc1ccc2[nH]c(=O)[nH]c2c1 do in these assays?
tim10-1 inh: 11.1; NALP3 yeast inh: 7.1; tim23-1 inh: -5.5; TIM10 inh: 1.1; SKKanGAS inh: -5.5

What do the screens show for `CCCNC(=O)c1cccc(S(=O)(=O)N2CC3(C)CC2CC(C)(C)C3)c1` (configuration not stated)?
tim10-1 inh: 40.9*; NALP3 yeast inh: 18.2; tim23-1 inh: 59.0*; TIM10 inh: 26.3; SKKanGAS inh: -4.5; tim10-1 confirm: 32.8*; tim23-1 conf: 48.8*

What do the screens show for `C=CCc1cc(OC)ccc1OCCN1CC(C)OC(C)C1` (configuration not stated)?
tim10-1 inh: 16.3; NALP3 yeast inh: 19.0; tim23-1 inh: 20.8; TIM10 inh: -10.1; SKKanGAS inh: 6.5

How did CN(C)S(=O)(=O)c1ccc(C(=O)OCC2COC(C)(C)O2)cc1 (configuration not stated) do in these assays?
tim10-1 inh: 12.0; NALP3 yeast inh: 12.1; tim23-1 inh: 3.6; TIM10 inh: 14.6; SKKanGAS inh: -4.2

Results for O=C(O)CCn1c(SCCOc2ccccc2F)nc2ccccc21 ?
tim10-1 inh: 8.8; NALP3 yeast inh: 33.3; tim23-1 inh: 2.6; TIM10 inh: -11.0; SKKanGAS inh: -3.4

Results for O=C(Nc1ccc(Cl)cn1)c1ccc2ccccc2n1 ?
tim10-1 inh: 8.3; NALP3 yeast inh: -8.0; tim23-1 inh: 14.6; TIM10 inh: 17.5; SKKanGAS inh: 0.8

Results for N#C/C(=C\c1cccnc1)C(=O)Nc1cccc(Cl)c1 ?
tim10-1 inh: 48.1*; NALP3 yeast inh: 10.0; tim23-1 inh: 85.0*; TIM10 inh: 50.2*; SKKanGAS inh: 2.2; tim10-1 confirm: 34.0*; tim10 confirm: 23.6; tim23-1 conf: 77.8*

Results for O=C1NCCOC(=O)[C@H](Cc2ccc(F)cc2)C/C=C\C[C@@H]1CC(=O)N(CCO)Cc1ccccc1 ?
tim10-1 inh: -8.5; NALP3 yeast inh: 5.6; tim23-1 inh: -0.4; TIM10 inh: 3.8

Results for O=C(CN1CCN(S(=O)(=O)c2ccc(Cl)cc2)CC1)NCC1(N2CCOCC2)CCCCC1 ?
tim10-1 inh: -2.4; NALP3 yeast inh: 18.9; tim23-1 inh: -0.9; TIM10 inh: 8.8

What do the screens show for `CC(=O)N/N=C/c1c(C)[nH]n(-c2ccccc2)c1=O`?
tim10-1 inh: 5.6; NALP3 yeast inh: 3.9; tim23-1 inh: -10.1; TIM10 inh: 0.3; SKKanGAS inh: -13.3

What do the screens show for `N/C(=N\OC(=O)CCCOc1ccccc1)c1ccccc1`?
tim10-1 inh: 44.1*; NALP3 yeast inh: 14.1; tim23-1 inh: 40.8; TIM10 inh: 51.0*; SKKanGAS inh: -0.5; tim10-1 confirm: 37.1*; tim10 confirm: 34.5*

What do the screens show for `Oc1ccc(-c2csc(Nc3ccccn3)n2)cc1O`?
tim10-1 inh: 22.0; NALP3 yeast inh: 12.4; tim23-1 inh: 12.8; TIM10 inh: 9.8; SKKanGAS inh: -0.2

What do the screens show for `CCOC(=O)c1sc2nc(NC(=O)C(C)(C)C)sc2c1C`?
tim10-1 inh: 55.3*; NALP3 yeast inh: 36.9; tim23-1 inh: 62.8*; TIM10 inh: 41.3*; SKKanGAS inh: 7.5; tim10-1 confirm: 30.8*; tim10 confirm: 44.2*; tim23-1 conf: 57.5*

What do the screens show for `CN(CCc1ccccn1)S(=O)(=O)c1ccc(F)cc1`?
tim10-1 inh: -1.2; NALP3 yeast inh: 11.3; tim23-1 inh: 10.0; TIM10 inh: -0.5; SKKanGAS inh: -5.9

What do the screens show for `CCc1cccc(C)c1NC(=O)C1CC(=O)N(C2CCCC2)C1` (configuration not stated)?
tim10-1 inh: -9.6; NALP3 yeast inh: 3.7; tim23-1 inh: 1.5; TIM10 inh: 8.5

Results for Nc1ncnc2c1c(-c1ccc(Oc3ccccc3)cc1)cn2C1CCCC1 ?
tim10-1 inh: 35.1; NALP3 yeast inh: 28.3; tim23-1 inh: 47.8; TIM10 inh: 18.5

How did O=C(Nc1ccccc1C(=O)O)c1ccc(NC(=O)c2ccc(Br)o2)cc1 do in these assays?
tim10-1 inh: 18.7; NALP3 yeast inh: 11.3; tim23-1 inh: 7.7; TIM10 inh: -14.0; SKKanGAS inh: 13.9

How did CCOC(=O)C1=C(Cc2ccc(Cl)cc2)C(=O)c2ccccc2C1=O do in these assays?
tim10-1 inh: 64.5*; NALP3 yeast inh: 1.5; tim23-1 inh: 67.4*; TIM10 inh: 57.1*; SKKanGAS inh: 20.5; tim10-1 confirm: 66.7*; tim10 confirm: 57.9*; tim23-1 conf: 63.5*

Results for COc1ccc(/C=N/n2c(C3CCCCC3)n[nH]c2=S)c(OC)c1 ?
tim10-1 inh: 40.5*; NALP3 yeast inh: 14.1; tim23-1 inh: 58.3*; TIM10 inh: 28.7; SKKanGAS inh: -1.8; tim10-1 confirm: 19.8; tim23-1 conf: 48.4*

What do the screens show for `Nc1ccc2nn(-c3cc([N+](=O)[O-])ccc3O)nc2c1`?
tim10-1 inh: 51.3*; NALP3 yeast inh: 1.7; tim23-1 inh: 58.3*; TIM10 inh: 28.3; SKKanGAS inh: 34.1; tim10-1 confirm: 37.8*; tim23-1 conf: 52.8*

What do the screens show for `Cc1ccc(NC(=O)C2CCCN(C(=O)c3ccc(Cl)cc3)C2)cc1S(=O)(=O)N1CCOCC1` (configuration not stated)?
tim10-1 inh: 3.6; NALP3 yeast inh: 1.8; tim23-1 inh: 5.3; TIM10 inh: -2.7; SKKanGAS inh: -2.4

What do the screens show for `CCc1cccc2c1NC(=O)C21N2CCCC2C(C(=O)c2ccc3ccccc3c2)C12C(=O)Nc1ccccc12` (configuration not stated)?
tim10-1 inh: 64.8*; NALP3 yeast inh: 20.0; tim23-1 inh: 50.6*; TIM10 inh: 69.1*; SKKanGAS inh: 13.4; tim10-1 confirm: 70.1*; tim10 confirm: 70.8*; tim23-1 conf: 60.8*

How did COc1ccc(C(=O)O/N=C(\N)c2ccccc2)cc1 do in these assays?
tim10-1 inh: 70.7*; NALP3 yeast inh: 34.8; tim23-1 inh: 79.8*; TIM10 inh: 57.5*; SKKanGAS inh: -2.7; tim10-1 confirm: 68.0*; tim10 confirm: 56.4*; tim23-1 conf: 78.8*

What do the screens show for `O=S(=O)(c1ccccc1)N1CCN(c2ccnc3cc(Cl)ccc23)CC1`?
tim10-1 inh: 58.5*; NALP3 yeast inh: 1.7; tim23-1 inh: 63.3*; TIM10 inh: 16.5; SKKanGAS inh: 2.6; tim10-1 confirm: 52.9*; tim23-1 conf: 65.7*

Results for O=S(=O)(/N=C(/Nc1cccc2ccccc12)c1ccccc1)c1ccc(Br)cc1 ?
tim10-1 inh: 14.2; NALP3 yeast inh: 6.4; tim23-1 inh: 17.9; TIM10 inh: 17.9; SKKanGAS inh: 2.9
